Key:
Assay in all cases: log2 ratio of Biotin-Ahx-Ub-VS probe labelling (fragment/DMSO); higher = less target engagement (more negative = stronger competition), active = hit call of the paper (q ≤ 0.05, log2 ratio ≤ -1)
Settings in all cases: compound concentration: 200 uM; treatment time: 3 h
USP34 = USP34 (UniProt Q70CQ2)
In short: (§1)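 Labelled DUBs from HEK293T lysate were NeutrAvidin-enriched, digested with LysC and trypsin, and run by diaPASEF LC-MS/MS. Before that, each 495 µg sample in Tris/CHAPS/IGEPAL buffer with protease inhibitors was treated in triplicate with fragment at 200 µM or vehicle for 3 h, then with Biotin-Ahx-Ub-VS at 0.5 µM final for 1 h. Values are average log2 ratios of fragment over vehicle by unpaired t-test, based on global-median-normalised Spectronaut label-free quantities from proteins with ≥2 unique peptides.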

USP36 = molecular target: T1, USP36 (UniProt Q9P275)
T1 sequence (whole entry): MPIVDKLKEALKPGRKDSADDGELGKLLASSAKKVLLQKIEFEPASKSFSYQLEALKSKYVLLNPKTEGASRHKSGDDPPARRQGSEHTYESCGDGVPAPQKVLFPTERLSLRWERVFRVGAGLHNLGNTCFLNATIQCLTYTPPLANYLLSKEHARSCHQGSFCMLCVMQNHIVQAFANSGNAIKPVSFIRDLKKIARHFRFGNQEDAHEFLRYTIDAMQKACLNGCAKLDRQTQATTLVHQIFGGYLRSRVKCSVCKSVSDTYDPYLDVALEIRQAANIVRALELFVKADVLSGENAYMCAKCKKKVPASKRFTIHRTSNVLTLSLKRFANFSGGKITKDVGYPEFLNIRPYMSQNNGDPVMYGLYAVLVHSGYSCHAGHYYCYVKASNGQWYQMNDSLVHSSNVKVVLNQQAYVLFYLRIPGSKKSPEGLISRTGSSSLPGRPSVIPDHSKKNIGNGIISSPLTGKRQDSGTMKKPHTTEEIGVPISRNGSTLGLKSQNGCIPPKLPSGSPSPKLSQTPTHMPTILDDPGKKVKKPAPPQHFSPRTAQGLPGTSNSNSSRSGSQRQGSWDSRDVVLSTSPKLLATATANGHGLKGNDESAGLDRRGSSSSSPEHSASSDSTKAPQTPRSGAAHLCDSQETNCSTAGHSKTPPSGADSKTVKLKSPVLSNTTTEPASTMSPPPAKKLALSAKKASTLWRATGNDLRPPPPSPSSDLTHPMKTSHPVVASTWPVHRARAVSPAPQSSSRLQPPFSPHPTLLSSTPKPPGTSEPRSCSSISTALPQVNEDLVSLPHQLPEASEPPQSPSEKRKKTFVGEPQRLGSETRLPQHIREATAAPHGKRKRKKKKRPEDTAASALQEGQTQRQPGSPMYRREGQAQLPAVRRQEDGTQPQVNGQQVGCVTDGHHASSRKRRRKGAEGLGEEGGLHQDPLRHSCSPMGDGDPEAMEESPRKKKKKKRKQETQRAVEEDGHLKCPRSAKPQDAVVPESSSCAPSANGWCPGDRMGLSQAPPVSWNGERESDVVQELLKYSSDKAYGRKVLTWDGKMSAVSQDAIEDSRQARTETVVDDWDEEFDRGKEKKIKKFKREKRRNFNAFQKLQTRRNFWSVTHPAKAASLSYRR
In short: as §1

USP38 = molecular target: T2, USP38 (UniProt Q8NB14)
T2 sequence (whole entry): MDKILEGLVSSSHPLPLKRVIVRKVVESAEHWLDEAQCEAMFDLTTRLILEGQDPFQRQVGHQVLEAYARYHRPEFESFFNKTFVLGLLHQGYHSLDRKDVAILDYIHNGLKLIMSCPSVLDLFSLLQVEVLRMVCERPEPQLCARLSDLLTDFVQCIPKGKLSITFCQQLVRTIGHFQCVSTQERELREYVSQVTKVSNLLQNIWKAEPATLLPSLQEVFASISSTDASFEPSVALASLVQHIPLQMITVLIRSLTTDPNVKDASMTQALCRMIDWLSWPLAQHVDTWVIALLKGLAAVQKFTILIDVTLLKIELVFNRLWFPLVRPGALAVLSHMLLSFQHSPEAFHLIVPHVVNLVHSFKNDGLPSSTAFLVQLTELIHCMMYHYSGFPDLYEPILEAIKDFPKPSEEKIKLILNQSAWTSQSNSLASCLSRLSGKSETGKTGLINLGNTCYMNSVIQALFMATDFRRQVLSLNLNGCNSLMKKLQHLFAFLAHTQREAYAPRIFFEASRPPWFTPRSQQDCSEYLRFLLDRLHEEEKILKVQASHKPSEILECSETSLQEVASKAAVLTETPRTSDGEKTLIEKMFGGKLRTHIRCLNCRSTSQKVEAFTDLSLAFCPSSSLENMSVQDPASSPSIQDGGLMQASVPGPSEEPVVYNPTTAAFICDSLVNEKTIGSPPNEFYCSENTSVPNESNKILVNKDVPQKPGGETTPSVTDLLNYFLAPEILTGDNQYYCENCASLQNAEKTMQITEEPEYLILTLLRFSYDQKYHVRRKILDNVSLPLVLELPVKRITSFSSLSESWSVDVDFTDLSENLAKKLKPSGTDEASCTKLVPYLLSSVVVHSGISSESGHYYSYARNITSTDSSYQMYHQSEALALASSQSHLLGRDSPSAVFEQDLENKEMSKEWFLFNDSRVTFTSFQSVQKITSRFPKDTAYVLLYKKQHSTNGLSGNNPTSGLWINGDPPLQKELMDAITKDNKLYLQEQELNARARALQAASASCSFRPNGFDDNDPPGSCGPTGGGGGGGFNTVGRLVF
In short: as §1

USP39 = molecular target: T3, USP39 (UniProt Q53GS9)
T3 sequence (whole entry): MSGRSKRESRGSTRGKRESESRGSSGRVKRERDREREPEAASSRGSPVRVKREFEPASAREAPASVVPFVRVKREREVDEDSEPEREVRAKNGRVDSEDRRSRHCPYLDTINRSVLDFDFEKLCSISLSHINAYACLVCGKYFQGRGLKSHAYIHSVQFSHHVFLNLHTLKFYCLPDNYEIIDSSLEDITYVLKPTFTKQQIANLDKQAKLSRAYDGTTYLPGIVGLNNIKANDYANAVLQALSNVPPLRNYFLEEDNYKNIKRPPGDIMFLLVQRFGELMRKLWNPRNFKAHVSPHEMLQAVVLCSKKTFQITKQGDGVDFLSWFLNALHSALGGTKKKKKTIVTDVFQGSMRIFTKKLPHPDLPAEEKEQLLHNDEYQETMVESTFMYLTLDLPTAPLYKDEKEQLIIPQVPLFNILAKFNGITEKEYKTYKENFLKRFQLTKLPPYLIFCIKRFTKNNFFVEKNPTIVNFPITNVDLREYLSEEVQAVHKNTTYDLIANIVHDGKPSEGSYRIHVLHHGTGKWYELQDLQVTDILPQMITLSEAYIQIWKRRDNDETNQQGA
In short: as §1

USP4 = molecular target: T4, USP4 (UniProt Q13107)
T4 sequence (whole entry): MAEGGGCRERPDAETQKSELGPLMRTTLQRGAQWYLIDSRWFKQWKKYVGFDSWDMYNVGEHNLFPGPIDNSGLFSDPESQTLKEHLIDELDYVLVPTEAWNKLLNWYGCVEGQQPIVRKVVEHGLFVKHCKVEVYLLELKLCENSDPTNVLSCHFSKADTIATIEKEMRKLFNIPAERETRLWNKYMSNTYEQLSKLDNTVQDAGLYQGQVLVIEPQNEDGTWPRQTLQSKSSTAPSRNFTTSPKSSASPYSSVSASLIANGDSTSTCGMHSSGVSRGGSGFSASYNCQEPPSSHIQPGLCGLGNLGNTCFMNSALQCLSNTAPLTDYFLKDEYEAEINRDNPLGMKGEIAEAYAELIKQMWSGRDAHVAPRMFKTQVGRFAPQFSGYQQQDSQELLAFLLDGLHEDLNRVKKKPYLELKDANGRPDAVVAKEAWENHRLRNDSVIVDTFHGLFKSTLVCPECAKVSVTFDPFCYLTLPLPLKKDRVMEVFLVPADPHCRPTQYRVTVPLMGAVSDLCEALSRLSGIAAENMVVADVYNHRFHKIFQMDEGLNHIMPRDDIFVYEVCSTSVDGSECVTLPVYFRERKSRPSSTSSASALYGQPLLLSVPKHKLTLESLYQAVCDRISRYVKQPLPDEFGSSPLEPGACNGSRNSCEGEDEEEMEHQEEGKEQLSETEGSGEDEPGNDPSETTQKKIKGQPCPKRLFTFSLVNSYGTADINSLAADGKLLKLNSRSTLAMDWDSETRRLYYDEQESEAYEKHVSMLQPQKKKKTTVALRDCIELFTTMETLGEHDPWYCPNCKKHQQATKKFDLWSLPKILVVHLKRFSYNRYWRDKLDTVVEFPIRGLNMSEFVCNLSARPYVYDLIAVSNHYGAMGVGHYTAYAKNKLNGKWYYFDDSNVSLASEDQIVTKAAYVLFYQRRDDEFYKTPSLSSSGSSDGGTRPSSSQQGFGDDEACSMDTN
In short: as §1

Measured: log2 ratio of Biotin-Ahx-Ub-VS probe labelling

Sequence of USP34 (Q70CQ2 whole entry, the tested form may be a part): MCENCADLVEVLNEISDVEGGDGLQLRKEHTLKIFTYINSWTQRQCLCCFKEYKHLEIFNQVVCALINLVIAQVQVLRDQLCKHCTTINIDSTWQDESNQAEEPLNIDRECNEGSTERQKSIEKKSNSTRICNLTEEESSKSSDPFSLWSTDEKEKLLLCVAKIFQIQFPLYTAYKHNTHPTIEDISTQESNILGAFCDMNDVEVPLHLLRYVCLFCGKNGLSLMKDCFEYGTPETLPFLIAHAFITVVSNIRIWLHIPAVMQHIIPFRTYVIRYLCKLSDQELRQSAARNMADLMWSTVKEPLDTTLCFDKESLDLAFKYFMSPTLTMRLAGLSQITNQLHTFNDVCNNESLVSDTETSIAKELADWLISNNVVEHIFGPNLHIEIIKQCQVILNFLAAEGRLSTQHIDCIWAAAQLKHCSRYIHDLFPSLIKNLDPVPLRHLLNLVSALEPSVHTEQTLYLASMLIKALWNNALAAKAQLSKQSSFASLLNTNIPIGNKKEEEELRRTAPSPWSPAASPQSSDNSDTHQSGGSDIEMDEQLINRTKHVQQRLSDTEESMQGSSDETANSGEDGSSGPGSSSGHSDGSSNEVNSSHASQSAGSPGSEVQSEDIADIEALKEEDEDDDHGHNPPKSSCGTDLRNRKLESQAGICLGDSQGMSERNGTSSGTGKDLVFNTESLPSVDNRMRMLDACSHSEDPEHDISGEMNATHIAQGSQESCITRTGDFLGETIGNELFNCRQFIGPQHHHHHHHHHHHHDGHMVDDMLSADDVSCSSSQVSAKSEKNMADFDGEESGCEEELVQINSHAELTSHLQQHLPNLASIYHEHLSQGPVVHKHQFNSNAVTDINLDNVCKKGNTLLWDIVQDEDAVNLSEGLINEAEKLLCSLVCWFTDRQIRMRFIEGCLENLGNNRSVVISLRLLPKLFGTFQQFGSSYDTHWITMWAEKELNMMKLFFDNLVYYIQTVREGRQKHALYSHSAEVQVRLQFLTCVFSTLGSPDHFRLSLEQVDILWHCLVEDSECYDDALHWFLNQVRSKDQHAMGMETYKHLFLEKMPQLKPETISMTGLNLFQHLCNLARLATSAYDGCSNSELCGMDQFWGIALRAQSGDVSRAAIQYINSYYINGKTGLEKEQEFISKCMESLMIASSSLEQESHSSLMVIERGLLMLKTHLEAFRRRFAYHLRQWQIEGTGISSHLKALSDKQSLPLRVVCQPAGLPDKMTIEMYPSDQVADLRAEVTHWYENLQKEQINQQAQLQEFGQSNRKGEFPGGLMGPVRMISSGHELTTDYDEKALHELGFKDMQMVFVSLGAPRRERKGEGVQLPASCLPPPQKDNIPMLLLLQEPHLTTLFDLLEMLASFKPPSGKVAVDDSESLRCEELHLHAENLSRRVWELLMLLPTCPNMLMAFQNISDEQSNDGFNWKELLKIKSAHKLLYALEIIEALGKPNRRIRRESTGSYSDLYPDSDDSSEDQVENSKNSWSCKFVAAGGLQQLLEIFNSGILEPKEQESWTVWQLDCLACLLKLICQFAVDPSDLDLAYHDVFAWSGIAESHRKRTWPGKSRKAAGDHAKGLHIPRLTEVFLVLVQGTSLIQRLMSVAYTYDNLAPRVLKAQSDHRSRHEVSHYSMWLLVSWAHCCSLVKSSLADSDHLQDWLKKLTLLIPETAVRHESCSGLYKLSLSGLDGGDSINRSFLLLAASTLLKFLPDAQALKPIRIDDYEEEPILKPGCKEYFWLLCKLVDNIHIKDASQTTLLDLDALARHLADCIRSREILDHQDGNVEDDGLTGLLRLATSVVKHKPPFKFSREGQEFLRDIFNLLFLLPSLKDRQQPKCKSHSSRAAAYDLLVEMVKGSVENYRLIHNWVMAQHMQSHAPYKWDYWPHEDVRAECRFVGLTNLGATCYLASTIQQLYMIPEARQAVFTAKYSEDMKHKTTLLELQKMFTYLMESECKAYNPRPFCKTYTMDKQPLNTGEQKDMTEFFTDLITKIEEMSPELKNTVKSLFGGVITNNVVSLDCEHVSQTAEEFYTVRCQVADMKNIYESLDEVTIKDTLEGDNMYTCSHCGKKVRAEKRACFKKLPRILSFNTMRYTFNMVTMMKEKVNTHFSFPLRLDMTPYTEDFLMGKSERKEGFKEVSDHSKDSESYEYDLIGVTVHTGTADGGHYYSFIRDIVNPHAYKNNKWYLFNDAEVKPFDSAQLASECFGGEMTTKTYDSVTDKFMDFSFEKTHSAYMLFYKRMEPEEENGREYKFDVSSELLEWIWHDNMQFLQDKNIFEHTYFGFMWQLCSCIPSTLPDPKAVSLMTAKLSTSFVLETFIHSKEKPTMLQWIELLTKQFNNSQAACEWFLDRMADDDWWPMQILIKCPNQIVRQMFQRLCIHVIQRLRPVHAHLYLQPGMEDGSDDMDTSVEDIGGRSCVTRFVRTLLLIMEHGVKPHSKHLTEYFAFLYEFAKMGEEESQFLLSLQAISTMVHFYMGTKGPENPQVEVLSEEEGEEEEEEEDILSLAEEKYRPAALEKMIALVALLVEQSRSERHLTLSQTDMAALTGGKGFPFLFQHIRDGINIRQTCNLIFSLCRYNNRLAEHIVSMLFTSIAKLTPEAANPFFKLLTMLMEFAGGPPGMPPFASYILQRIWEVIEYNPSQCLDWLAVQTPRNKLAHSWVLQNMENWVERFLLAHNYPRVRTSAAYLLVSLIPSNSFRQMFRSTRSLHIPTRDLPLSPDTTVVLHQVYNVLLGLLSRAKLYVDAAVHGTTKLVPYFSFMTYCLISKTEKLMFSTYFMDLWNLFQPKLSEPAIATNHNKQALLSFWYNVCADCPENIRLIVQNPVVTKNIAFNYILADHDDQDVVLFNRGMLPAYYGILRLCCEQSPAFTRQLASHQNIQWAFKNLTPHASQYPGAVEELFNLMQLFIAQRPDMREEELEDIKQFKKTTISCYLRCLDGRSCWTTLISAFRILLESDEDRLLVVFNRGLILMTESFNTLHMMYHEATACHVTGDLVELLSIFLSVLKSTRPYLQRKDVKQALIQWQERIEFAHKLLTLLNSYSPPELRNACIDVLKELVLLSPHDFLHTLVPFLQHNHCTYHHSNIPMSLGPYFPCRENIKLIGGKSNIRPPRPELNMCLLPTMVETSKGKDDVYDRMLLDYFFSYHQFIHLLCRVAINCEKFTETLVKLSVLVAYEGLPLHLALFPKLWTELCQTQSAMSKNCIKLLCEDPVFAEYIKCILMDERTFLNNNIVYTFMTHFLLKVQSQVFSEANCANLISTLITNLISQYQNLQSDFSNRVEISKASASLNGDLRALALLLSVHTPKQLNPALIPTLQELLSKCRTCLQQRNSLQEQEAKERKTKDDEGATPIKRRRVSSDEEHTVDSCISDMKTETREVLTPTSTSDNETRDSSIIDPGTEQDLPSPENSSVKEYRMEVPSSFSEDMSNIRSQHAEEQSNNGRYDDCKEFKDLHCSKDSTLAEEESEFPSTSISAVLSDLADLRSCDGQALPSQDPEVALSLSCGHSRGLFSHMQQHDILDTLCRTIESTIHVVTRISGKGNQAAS

O=C(CCl)NC(Cn1ccccc1=O)c1ccccc1 (stereo not given)
inactive: USP34 -0.106 | USP36 0.132 | USP38 -0.000312 | USP39 -0.0137 | USP4 -0.127

From the supplement of paper PMC11732987, “Enantioselective OTUD7B fragment discovery through chemoproteomics screening and high-throughput optimisation” (Communications Chemistry, 2025)
